# Assay outcomes as filed in PubChem BioAssay.
# Gal4-VP16 FLuc = VP16 counterscreen qHTS for inhibitors of ROR gamma transcriptional activity; Drosophila S2 Gal4-VP16 UAS-luciferase, luminescence, 20 h; Potency, µM (doses to about 53.6 µM), inactives show at the top dose activity, negative = inhibition, usual class: inhibitors; AID 2546, 2010; 310,000 tested, 3.5% active;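 further: Gal4-VP16 expression switched on by copper sulfate through the metallothionein promoter; potency means the concentration at half of the fitted maximal effect; nearly all actives have a fitted effect of over 50% in size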
# rTrxR1 inhibitor = qHTS Assay for Inhibitors of Mammalian Selenoprotein Thioredoxin Reductase 1 (TrxR1): qHTS; Potency, µM (titrated, usually from 114 µM), for the others: at the top dose activity change, negative = inhibition, actives largely listed as inhibitors; recombinant rTrxR1, NADPH fluorescence consumption, selenite substrate; Thioredoxin reductase 1, cytoplasmic (Rattus norvegicus), O89049; AID 588453, 2011; 390,000 tested, 1% active; further: potency means the concentration at half of the fitted maximal effect; nearly all actives have a fitted effect of over 65% in size
#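 Rat TrxR1 (90 nM in the dispensed reagent) was pre-reduced with 400 uM NADPH for 5 min at room temperature, then incubated with compound for 15 min. After 400 uM selenite was added, NADPH fluorescence (Ex 340/Em 450 nm) was followed for 8 min.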
# TrxR1 substrate = qHTS Assay for Substrates of Mammalian Selenoprotein Thioredoxin Reductase 1 (TrxR1): qHTS | Thioredoxin reductase 1, cytoplasmic (Rattus norvegicus), O89049 | purified TrxR1 substrate turnover, NADPH consumption readout | AID 588456, 2011 | Potency, µM (doses to about 114 µM), inactives show at the highest dose activity change, negative = substrate turnover | 390,000 tested, 0.01% active; further: potency means the concentration at half of the fitted maximal effect; nearly all actives have a fitted effect of over 50% in size
#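 Rat TrxR1, dispensed at 90 nM, was prereduced with 400 uM NADPH (final) for 5 min at ~22 deg C, then incubated with compound 15 min before 400 uM selenite. A first-read NADPH fluorescence drop versus no-compound background flagged substrates.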
# RORg inh = qHTS for inhibitors of ROR gamma transcriptional activity. Potency, µM (titrated, usually from 53.6 µM), for the others: at the highest dose activity change, negative = inhibition, most hits filed as inhibitors. Nuclear receptor ROR-gamma (Mus musculus), P51450. 310,000 tested, 5.4% active. AID 2551, 2010. Drosophila S2 Gal4-RORgamma UAS-luciferase reporter, 20 h; further: potency means the concentration at half of the fitted maximal effect; nearly all actives have a fitted effect of over 60% in size
# Target sequence (P51450 whole entry, looked up, the tested form may be a part): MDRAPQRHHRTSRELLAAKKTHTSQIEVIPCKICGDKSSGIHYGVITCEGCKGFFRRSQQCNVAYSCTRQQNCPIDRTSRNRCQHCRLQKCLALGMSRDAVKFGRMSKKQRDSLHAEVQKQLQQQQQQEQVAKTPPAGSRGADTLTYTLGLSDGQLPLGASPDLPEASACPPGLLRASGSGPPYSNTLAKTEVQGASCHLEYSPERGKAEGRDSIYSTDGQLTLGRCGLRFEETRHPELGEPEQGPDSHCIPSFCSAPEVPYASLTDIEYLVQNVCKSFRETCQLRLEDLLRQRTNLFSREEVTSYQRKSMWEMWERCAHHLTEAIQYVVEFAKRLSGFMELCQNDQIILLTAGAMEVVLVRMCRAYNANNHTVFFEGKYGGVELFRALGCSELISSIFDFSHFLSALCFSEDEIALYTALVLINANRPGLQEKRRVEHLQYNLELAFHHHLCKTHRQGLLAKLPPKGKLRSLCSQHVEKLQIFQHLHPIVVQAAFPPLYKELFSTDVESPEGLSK
#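 ROR gamma transcriptional activity was tracked as Gal4-UAS luciferase output in stably transfected Drosophila Schneider cells, with compound added 1 hr before 700 uM copper sulfate induction and a 20 hr ambient-temperature incubation.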
# FBPA coupling cs = qHTS Assay for Inhibitors of Fructose-1,6-bisphosphate Aldolase from Giardia Lamblia: Coupling assay counterscreen. coupling enzyme system counterscreen, AmpLite Red fluorescence. activity change, negative = inhibition, % at 58.2 µM, hits read low. 290,000 tested, 0.67% active; in the data active means activity change below about -30%
#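 Activity here indicates interference with the coupling reaction, not aldolase inhibition. Compounds at 57.5 uM final met coupling enzymes for 10 min at RT; substrate and AmpLite Red detection followed, with a 525/598 nm fluorescence read after 20 min.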
# GALK inhibitor = qHTS Assay for Inhibitors of Human Galactokinase (GALK); P51570; Purified GALK, Kinase-Glo residual ATP luminescence; Potency, µM (series often up to 57.5 µM), without a hit: at the top dose activity change, negative = inhibition, usual class: inhibitors; 270,000 tested, 0.007% active; further: potency means the concentration at half of the fitted maximal effect
#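 Luminescence from leftover ATP (Ultra-Glo luciferase/luciferin) served as read-out after a 1 h room-temperature reaction of 5 nM GALK with 35 uM ATP and 100 uM galactose.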
# Starred values were filed as active, the others as inactive; ? = inconclusive; nt = not tested or not shown; [ ] = another dose, or the depositor's remark. Hits are enriched below; roughly 5.9% of the tested compounds scored in any of these assays. Unless noted, the call rests on the fitted dose curve; in most records, active means well fitted curve in the direction sought with a large enough effect; inconclusive means small, poorly fitted or top-dose-only effect, or another doubt; inactive means no such curve, though single readings can be large; an effect the other way counts as inactive or inconclusive. On the % scale 0 is the no-effect control and ±100 the full control effect.
SMILES,Gal4-VP16 FLuc,rTrxR1 inhibitor,TrxR1 substrate,RORg inh,FBPA coupling cs,GALK inhibitor
N/C(=N\OC(=O)/C=C/c1ccccc1Cl)c1ccccn1,-25%[10 µM],-21%,-3%,11µM*,-2,0%
Cc1cc(Nc2ncc(Cl)cc2Cl)n[nH]1,-13%,13%,4%,11µM*,4,0%
CN(C)c1ncc2nc(-c3cccs3)c(=O)n(CCC#N)c2n1,-6%,nt,nt,-14%,0,nt
COC(=O)C1=CO[C@@H](O[C@@H]2OC(CO)[C@@H](O)[C@@H](O)[C@@H]2O)C2C1CC[C@]2(C)O (stereo partly drawn),nt,10%,9%,nt,nt,nt
CC1CCc2c(nc3nc[nH]n3c2=O)C1 (stereo not drawn),4%,-3%[57.1 µM],-13%,-17%,0,2%
S=C(NCc1cccs1)Nc1cccc(Cl)c1Cl,8.9µM*,11%[57.1 µM],8%[57.1 µM],10µM*,3,-1%
COCCn1c(C)cc(C(=O)CSc2nc3ccccc3s2)c1C,5µM*,-19%,-7%,14µM*,-12,1%
COc1ccccc1-c1ccc(SCC(=O)NCc2ccc3c(c2)OCO3)nn1,10%,19%[57.1 µM],4%[57.1 µM],-18%,-19,4%
NCCCCCc1nnc(SCc2ccc(Cl)cc2Cl)o1,5.6µM*,5%,-4%,8.9µM*,-1,0%
COC(=O)c1cccc(-c2ccc(/C=N/N3C(=O)C4C5C=CC(C6CC56)C4C3=O)o2)c1 (stereo not drawn),-7%,16%[57.1 µM],6%[57.1 µM],37%,5,3%
CC1CCN(c2ccc(C=O)o2)CC1,15%,6%,-5%,4%,1,0%
COc1ccc(C(=O)CSc2cc(C)nc3nc(C)nn23)cc1OC,?,-13%,11%[57.1 µM],16µM*,2,-3%
COc1ccc(Cl)cc1C(=O)NC(=S)Nc1ccccc1N1CCOCC1,nt,0%,-10%,nt,1,-2%
COc1ccc2nc(C)cc(SCC(=O)N/N=C/c3ccc(O)c(O)c3)c2c1,1%,-8%,-8%,-18%,-5,2%
CCOc1ccc(N2C(=O)CN(C)C2=S)cc1,13%,-6%,-5%,?,0,1%
CS(=O)(=O)c1cccc(-c2nnc(NC(=O)C3=COCCO3)o2)c1,nt,-5%[57.1 µM],-2%[57.1 µM],nt,nt,nt
Cc1cc(C)nc(SCC(=O)NN)n1,-9%,-2%,-8%,8.9µM*,3,9%
Cc1[nH]n(-c2nc(-c3ccccc3)cc(=O)[nH]2)c(=O)c1CCO,-2%,-15%[57.1 µM],-2%[57.1 µM],?,-1,1%
Cc1ccc(C)c(CN2CCC(CNC(=O)Cn3ncc4c([nH]c5ccccc54)c3=O)CC2)c1,nt,19%,3%,nt,nt,nt
Cc1cc(/C=N/O)c(C)n1-c1ccccc1,15%,-21%,-9%,-9%,-1,1%
O=C(/C=C/c1ccccc1)c1ccc2c(c1)OCO2,4%,-21%,-3%,-22%,-3,-5%
Cc1ccc(NC(=S)NC(NC(=O)c2ccco2)C(Cl)(Cl)Cl)cc1 (stereo not drawn),7.1µM*,-23%,-6%,11µM*,-5,0%
Cc1cc(/C=N/n2cnnc2)c(C)n1-c1ccc(OCc2ccc(Cl)cc2Cl)cc1,11µM*,9%[57.1 µM],4%[57.1 µM],0%,8,1%
CC1C(=O)Nc2ccc(S(=O)(=O)N3CCN(c4cccc(Cl)c4)CC3)cc2NC1=O (stereo not drawn),-4%,-9%[57.1 µM],4%[57.1 µM],33%,1,nt
CC(C)C1=CC2=CC[C@@H]3[C@@](C)(C(=O)O)CCC[C@]3(C)C2CC1 (stereo partly drawn),-17%,nt,nt,0%,-2,nt
SMILES,Gal4-VP16 FLuc,rTrxR1 inhibitor,TrxR1 substrate,RORg inh,FBPA coupling cs,GALK inhibitor
O=C(NCCCc1ccccc1)c1cccc(Br)c1,nt,24%,-1%,nt,nt,nt
S=C(NCCSCc1c(Cl)cccc1Cl)Nc1ccccc1,5µM*,-1%,-3%,2µM*,1,3%
CN(C)S(=O)(=O)c1cccc(NC(=S)NC23CC4CC(CC(C4)C2)C3)c1,?,-8%,-5%,4.5µM*,-3,-1%
Cc1ccc(C(=O)NC(=S)Nc2ccccc2C(F)(F)F)cc1C,13µM*,-34%,-4%,2.5µM*,-1,-3%
Cc1c(O)ccc(C(=O)COc2ccccc2F)c1O,-9%,-16%,-16%,23%,0,5%
C/C(=N\NC(=S)NC1CCCCC1)c1ccc(C#N)cc1,2µM*,13%,8%[57.1 µM],2.2µM*,1,-3%
CCn1nc(C)c(/C=N/NC(=S)Nc2ccc(Cl)cc2Cl)c1C,6.3µM*,-14%,-11%,1.8µM*,0,nt
CC(C)(C)c1ccc(/C([O-])=C(/C(=S)NCc2ccco2)[n+]2ccccc2)cc1,-20%,nt,nt,-13%,-30*,-1%
CN(c1ccccc1)c1nc(N)c([N+](=O)[O-])c(N2CCCC2)n1,?,25%,-4%,?,5,8%
C/C(=N\NC(=O)c1ccccc1Cl)c1ccccn1,2.8µM*,9%,3%,1.3µM*,-7,nt
COc1ccc(Sc2cc(C(F)(F)F)nc(-c3ccccn3)n2)cc1,11µM*,-13%,-12%,4µM*,6,3%
COc1ccc(N2CCN(C3=CC(=O)N(c4cccc(Cl)c4)C3=O)CC2)cc1,5%,14%[57.1 µM],4%[57.1 µM],4%,1,1%
Nc1c(-c2cccc(Cl)c2)cnn1-c1ccccc1,24%,7%,-3%,12%,-1,nt
NC(=O)c1sc2cc(C(F)(F)F)cnc2c1-c1ccccc1,-17%,19%[11.4 µM],10%[57.1 µM],25%,0,1%
Clc1ccc(CNc2ccc(CNc3ncn[nH]3)cc2)c(Cl)c1,13µM*,-8%,-12%,?,-2,0%
Cc1ccc2[nH]c3c(N4CCN(Cc5ccccc5)CC4)ncnc3c2c1,3.5µM*,23%[57.1 µM],11%[57.1 µM],?,-1,-2%
C=CCOc1c(Br)cc(CNn2c(C)n[nH]c2=S)cc1OC,?,18%[11.4 µM],4%[11.4 µM],?,1,-6%
Cc1onc(-c2ccccc2)c1-c1n[nH]c(=S)n1-c1ccccc1Cl,16µM*,-16%[57.1 µM],4%[57.1 µM],4.5µM*,2,-4%
O=C(O)c1ccc(NNC(=S)Nc2cc(C(F)(F)F)ccc2Cl)cc1,?,32%,-2%,3.2µM*,2,-2%
